This passage reports growth inhibition, inhibition and outcome results from PubChem BioAssay.

The structures appear in SMILES notation. A number with no mark means an inactive call. For some of these results: Entries with a potency or affinity are not part of this list. The source made the active and inactive calls. Unless noted, how the calls were made is not given here.

Assay [1] is described as follows: antimalarial activity against Dd2 strain (AID 2302;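 active means growth inhibition above 50% at the single 2 µM test dose, taken to imply half-maximal potency below 2 µM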;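 further: 0% = DMSO untreated growth and 100% = chloroquine plus artemisinin killed control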). Conditions: P. falciparum Dd2 in RBCs, LDH growth readout, 72 h; at 2 µM; stronger effect = higher value.
Assay [2] is described as follows: human hepatoma cell viability loss – ATP luminescence, cytotoxicity control for P. falciparum antimalarial project, primary screen (AID 2303;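 active means inhibition above 50%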;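 further: 0% = DMSO wells and 100% = digitonin-killed cells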). Conditions: HepG2 viability, 24-48 h, at 10 µM, stronger effect = higher value.
In assay [3] the target is L-lactate dehydrogenase (Plasmodium falciparum (isolate CDC / Honduras)) (UniProt Q27743). Kind of assay: PfLDH activity inhibition – cell lysate, 3D7 strain, counter-screen for P. falciparum growth inhibition project (AID 2304).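 Further: 0% = vehicle and 100% = reference inhibitor.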 The following applies: P. falciparum 3D7 crude extract, LDH APAD/NBT absorbance; at 2 µM; stronger effect = higher value. For orientation: A counterscreen serves to expose hits that act by an unwanted route or on another target.
Chain of L-lactate dehydrogenase (Plasmodium falciparum (isolate CDC / Honduras)) (Q27743 whole entry, looked up): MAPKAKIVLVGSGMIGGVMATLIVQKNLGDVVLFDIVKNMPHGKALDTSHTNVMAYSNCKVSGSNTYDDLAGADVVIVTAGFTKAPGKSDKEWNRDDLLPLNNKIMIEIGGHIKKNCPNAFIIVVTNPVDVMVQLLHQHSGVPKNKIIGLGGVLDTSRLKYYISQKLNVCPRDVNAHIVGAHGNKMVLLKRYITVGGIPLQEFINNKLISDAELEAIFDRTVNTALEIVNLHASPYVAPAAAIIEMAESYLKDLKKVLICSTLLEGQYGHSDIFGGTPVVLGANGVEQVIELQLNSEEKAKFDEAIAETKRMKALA

Assay [4] in a line: inhibition of 3D7 malaria parasite growth – strain 3D7 (AID 2306).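 Further: 0% = DMSO wells and 100% = chloroquine plus artemisinin control wells.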 The following applies: P. falciparum 3D7 erythrocytic growth, LDH absorbance, 72 h; at 2 µM; stronger effect = higher value.
For assay [5], the target named is Calcium-dependent protein kinase 1 (Plasmodium falciparum (isolate 3D7)) (UniProt P62344). Kind of assay: PfCDPK1 kinase inhibitors, biochemical, TCAMS library (AID 1159585; cut-off not given, nearly all actives have IC50 up to about 0.98 µM;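 further: inhibitors leave more ATP so luminescence rises with inhibition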). Conditions: recombinant PfCDPK1, Kinase-Glo ATP depletion luminescence. (In general: In Kinase-Glo more light means more ATP remaining.)
Chain of Calcium-dependent protein kinase 1 (Plasmodium falciparum (isolate 3D7)) (P62344 whole entry, looked up): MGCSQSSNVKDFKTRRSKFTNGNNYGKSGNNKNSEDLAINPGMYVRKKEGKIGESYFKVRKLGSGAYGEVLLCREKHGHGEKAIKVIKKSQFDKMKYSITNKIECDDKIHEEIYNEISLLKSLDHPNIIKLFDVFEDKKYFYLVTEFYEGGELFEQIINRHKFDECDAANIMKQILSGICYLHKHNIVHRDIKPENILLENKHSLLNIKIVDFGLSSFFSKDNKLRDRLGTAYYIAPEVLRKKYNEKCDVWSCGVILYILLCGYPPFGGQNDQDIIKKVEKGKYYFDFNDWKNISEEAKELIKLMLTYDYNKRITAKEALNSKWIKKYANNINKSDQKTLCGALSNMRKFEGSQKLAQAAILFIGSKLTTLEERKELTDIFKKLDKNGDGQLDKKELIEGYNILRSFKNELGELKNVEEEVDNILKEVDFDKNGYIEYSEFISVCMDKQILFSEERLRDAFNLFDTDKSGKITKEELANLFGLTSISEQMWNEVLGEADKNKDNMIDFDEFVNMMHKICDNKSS
Assay [6] addresses Plasmodium falciparum protein kinase 6 (PK6, PF3D7_1337100) (UniProt Q8IDW1). In words: PfPK6 kinase inhibitors, biochemical, TCAMS library (AID 1159586). Conditions: recombinant PfPK6, Kinase-Glo ATP depletion luminescence.
For assay [7], the target named is Protein kinase 7 (PK7), Plasmodium falciparum 3D7 (PF3D7_0213400) (UniProt Q7YTF7). In words: inhibition of Plasmodium PK7 catalytic activity – biochemical, TCAMS antimalarial set, Kinase-Glo luminescence (AID 1159587). Conditions: recombinant PfPK7, Kinase-Glo ATP depletion luminescence.
Chain of Protein kinase 7 (PK7), Plasmodium falciparum 3D7 (PF3D7_0213400) (Q7YTF7 1-343): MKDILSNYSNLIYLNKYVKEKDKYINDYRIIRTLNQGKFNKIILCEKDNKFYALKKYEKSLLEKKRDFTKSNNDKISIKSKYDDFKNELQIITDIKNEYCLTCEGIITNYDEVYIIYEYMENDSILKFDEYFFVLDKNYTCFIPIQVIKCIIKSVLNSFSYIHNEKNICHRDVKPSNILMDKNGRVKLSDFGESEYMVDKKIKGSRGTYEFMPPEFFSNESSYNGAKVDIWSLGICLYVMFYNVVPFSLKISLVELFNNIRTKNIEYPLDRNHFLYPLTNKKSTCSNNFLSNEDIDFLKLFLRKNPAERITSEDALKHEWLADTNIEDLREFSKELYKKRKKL
Assay [8] addresses Calcium-dependent protein kinase 4 (Plasmodium falciparum (isolate 3D7)) (UniProt Q8IBS5). In words: PfCDPK4 kinase inhibitors, biochemical, TCAMS library (AID 1159588; cut-off not given, nearly all actives have IC50 up to about 0.91 µM). Conditions: recombinant PfCDPK4, Kinase-Glo ATP depletion luminescence.

Chain of Calcium-dependent protein kinase 4 (Plasmodium falciparum (isolate 3D7)) (Q8IBS5 whole entry, looked up): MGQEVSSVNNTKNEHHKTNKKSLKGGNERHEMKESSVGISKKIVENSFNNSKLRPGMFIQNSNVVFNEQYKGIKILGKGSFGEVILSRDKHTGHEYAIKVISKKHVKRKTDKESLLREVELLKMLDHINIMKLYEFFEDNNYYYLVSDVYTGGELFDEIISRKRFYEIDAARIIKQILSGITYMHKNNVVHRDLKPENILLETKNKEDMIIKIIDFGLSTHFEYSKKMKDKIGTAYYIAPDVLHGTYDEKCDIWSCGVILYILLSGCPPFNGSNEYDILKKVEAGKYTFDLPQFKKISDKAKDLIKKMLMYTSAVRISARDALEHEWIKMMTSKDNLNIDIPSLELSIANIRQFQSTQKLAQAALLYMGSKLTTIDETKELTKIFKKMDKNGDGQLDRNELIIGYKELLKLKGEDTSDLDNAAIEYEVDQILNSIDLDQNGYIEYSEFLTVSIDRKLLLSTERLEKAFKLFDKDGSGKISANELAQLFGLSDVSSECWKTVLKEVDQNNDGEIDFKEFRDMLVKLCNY
Chain of Plasmodium falciparum protein kinase 6 (PK6, PF3D7_1337100) (Q8IDW1 1-305): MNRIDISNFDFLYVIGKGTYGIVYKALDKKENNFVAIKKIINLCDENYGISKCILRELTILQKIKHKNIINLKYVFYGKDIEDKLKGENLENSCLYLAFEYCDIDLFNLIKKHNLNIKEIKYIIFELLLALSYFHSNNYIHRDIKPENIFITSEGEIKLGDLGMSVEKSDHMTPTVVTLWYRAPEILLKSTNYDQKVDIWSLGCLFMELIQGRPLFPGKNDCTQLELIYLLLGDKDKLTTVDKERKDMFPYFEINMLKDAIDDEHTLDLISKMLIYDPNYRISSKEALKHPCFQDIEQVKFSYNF

On to `Cc1cc(NCC(c2ccccc2)c2ccccc2)nc(NCc2ccc(C(F)(F)F)cc2)n1`, for which the growth inhibition in assay [1] was 79% (active); in assay [4], 102% (active). For the same compound, the figures for the inhibition in assay [2] and in assay [3] were 29% and 2%, respectively. Besides, the outcome in assay [5], in assay [6], in assay [7] and in assay [8] was inactive.
For the compound `CC(C)N1CCC(NC(=O)N2CCCN(c3ncnc4cc(-c5ccccc5)sc34)CC2)CC1`, the growth inhibition in assay [1] was 11%; in assay [4], 87% (active). The inhibition in assay [2] was 31%; in assay [3], -4%. Besides, the outcome in assay [5], in assay [6], in assay [7] and in assay [8] was inactive.
For `CNC(=O)C(C)N(c1ccc(Cl)cc1)c1nc(C(C)(C)C)cs1` (stereo not given), the figures for the growth inhibition in assay [1] and in assay [4] were 98% (active) and 99% (active), respectively. Further, the inhibition in assay [2] was 0%; in assay [3] it was 7%. Moreover, the result in assay [5], in assay [6], in assay [7] and in assay [8] was inactive.
For `O=C(Nc1cccc2ccccc12)N1CCc2cc3nccc(N4CCN5CCC[C@H]5C4)c3cc21`, the results for the growth inhibition in assay [1] and in assay [4] were 86% (active) and 99% (active), respectively. For the same compound, the results for the inhibition in assay [2] and in assay [3] were 11% and 0%, respectively. Further, the result in assay [5], in assay [6], in assay [7] and in assay [8] was inactive.
Regarding `CC1CC(C)CN(CCCNc2ccc(C(=O)Nc3ccc(C(F)(F)F)cc3)cc2[N+](=O)[O-])C1` (stereo not given), the growth inhibition in assay [1] is 99% (active); in assay [4], 101% (active). For the same compound, the inhibition in assay [2] was 31%; in assay [3] it was -2%. Also, the result in assay [5], in assay [6], in assay [7] and in assay [8] was inactive.
As for `N#Cc1ccc(CN2CCCN(Cc3cccc(NC(=O)c4ccc(Cl)c(Cl)c4)c3)CC2)cc1`, the figures for the growth inhibition in assay [1] and in assay [4] were 10% and 95% (active), respectively. In addition, the inhibition in assay [2] was 19%; in assay [3], -1%. The outcome in assay [5], in assay [6], in assay [7] and in assay [8] was inactive.
For the compound `FC(F)(F)c1ccc2nc(-c3ccc(-c4cccc(CNCCc5ccncc5)c4)s3)[nH]c2c1`, the growth inhibition was 95% (active) in assay [1] and 100% (active) in assay [4]. For the same compound, the results for the inhibition in assay [2] and in assay [3] were 20% and -6%, respectively. In addition, the result in assay [5], in assay [6], in assay [7] and in assay [8] was inactive.
`CCC(C(=O)Nc1cc(=O)[nH]c2nc(-c3ccco3)nn12)c1ccccc1` (stereo not given): the growth inhibition was 68% (active) in assay [1] and 87% (active) in assay [4]. For the same compound, the figures for the inhibition in assay [2] and in assay [3] were 2% and -1%, respectively. Further, the result in assay [5], in assay [6], in assay [7] and in assay [8] was inactive.
On to `Nc1nc(N)c2c(ccc3c2ccn3CC2CC2)n1`, for which the results for the growth inhibition in assay [1] and in assay [4] were 3% and 96% (active), respectively. In addition, the inhibition was 46% in assay [2] and -4% in assay [3]. Also, the outcome in assay [5], in assay [6], in assay [7] and in assay [8] was inactive.
For the compound `NC(=NCCc1ccc(Cl)c(Cl)c1)c1ccc2ccccc2c1`, the growth inhibition in assay [1] was 29%; in assay [4], 100% (active). Besides, the inhibition is 60% (active) in assay [2] and -3% in assay [3]. Also, the outcome in assay [5], in assay [6], in assay [7] and in assay [8] was inactive.
`COc1cccc2cc(C(=O)N[C@@H](CC(C)C)C(=O)N[C@H](/C=N/NC(=O)OC(C)(C)C)CC(=O)OC(C)(C)C)oc12`: the growth inhibition in assay [1] is 57% (active); in assay [4], 85% (active). The inhibition is 4% in assay [2] and 0% in assay [3]. The result in assay [5], in assay [6], in assay [7] and in assay [8] was inactive.
Regarding `CCCCCN1CCCN(Cc2cccc(NC(=O)c3ccc(-c4ccccc4)cc3)c2)CC1`, the results for the growth inhibition in assay [1] and in assay [4] were 15% and 95% (active), respectively. The inhibition in assay [2] is 23%; in assay [3] it was 6%. Also, the outcome in assay [5], in assay [6], in assay [7] and in assay [8] was inactive.
In the case of `COc1cc2ncnc(Nc3ccc(OCc4ccccc4Br)c(OC)c3)c2cc1OC`, the growth inhibition in assay [1] was 62% (active); in assay [4], 100% (active). In addition, the inhibition in assay [2] was 11%; in assay [3], -1%. The outcome in assay [5], in assay [6], in assay [7] and in assay [8] was inactive.
As for `c1cncc(CNc2ncc(-c3ccsc3)c(-c3nccs3)n2)c1`, the growth inhibition in assay [1] is 63% (active); in assay [4], 81% (active). Further, the inhibition in assay [2] is -6%; in assay [3], 2%. Moreover, the result in assay [5], in assay [6], in assay [7] and in assay [8] was inactive.
Turning to `CS(=O)(=O)NCCCNCc1cccc(-c2csc(-c3nc4ccccc4[nH]3)c2)c1`, the growth inhibition in assay [1] is 9%; in assay [4], 95% (active). The inhibition was 23% in assay [2] and 8% in assay [3]. For the same compound, the result in assay [5], in assay [6], in assay [7] and in assay [8] was inactive.
On to `O=C(Nc1ccc(F)c(F)c1)c1ccc(CN2CCCN(Cc3cccc(O)c3)CC2)cc1`, for which the growth inhibition in assay [1] is 57% (active); in assay [4] it was 92% (active). The inhibition in assay [2] was 43%; in assay [3] it was -1%. Further, the outcome in assay [5], in assay [6], in assay [7] and in assay [8] was inactive.
With `Cn1cc(C2CCN(CCCCNC(=O)c3sc(-c4ccc(C(F)(F)F)cc4)nc3CO)CC2)c2ccccc21`, the values for the growth inhibition in assay [1] and in assay [4] were 15% and 95% (active), respectively. Also, the inhibition in assay [2] is 46%; in assay [3], -3%. Further, the result in assay [5], in assay [6], in assay [7] and in assay [8] was inactive.
For the compound `CN1CCN(c2ccnc3cc4c(cc23)N(Cc2ccccc2)CC4)CC1`, the growth inhibition in assay [1] is 27%; in assay [4], 94% (active). Also, the inhibition in assay [2] was -2%; in assay [3], -3%. Besides, the result in assay [5], in assay [6], in assay [7] and in assay [8] was inactive.
`COc1ccccc1Nc1nc(C)cc(NCc2ccc(-c3c(C)noc3C)cc2)n1`: the values for the growth inhibition in assay [1] and in assay [4] were 13% and 98% (active), respectively. Moreover, the results for the inhibition in assay [2] and in assay [3] were 12% and -6%, respectively. In addition, the outcome in assay [5], in assay [6], in assay [7] and in assay [8] was inactive.
As for `Cc1ccc2nc(-c3ccc(C=CC(=O)NCc4ccc(Cl)c(Cl)c4)cc3)[nH]c2c1`, the figures for the growth inhibition in assay [1] and in assay [4] were 18% and 96% (active), respectively. Besides, the inhibition was 5% in assay [2] and -5% in assay [3]. In addition, the result in assay [5], in assay [6], in assay [7] and in assay [8] was inactive.

For orientation: inhibition means the relative decrease from the control value, in per cent.
